Most compounds without a hit are left out; they make up all but 10% or so of the library.
BAZ2B block: inhibitors of human BAZ2B bromodomain | AlphaScreen BAZ2B-H3K14Ac peptide displacement | Q9UIF8 | Potency, µM (series often up to 114 µM), for inactives: top-dose activity change, negative = inhibition, most hits filed as inhibitors | 360,000 compounds, 4.4% hits; further: potency means the concentration at half of the fitted maximal effect; on the % scale 0 is the no-effect control and ±100 the full control effect; nearly all actives have a fitted effect of over 60% in size
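Complex of BAZ2B and biotin-H3K14Ac (50 nM apiece) forms over 30 min at RT, then faces library compounds up to 110 uM for another 30 min; AlphaScreen beads added, 20 min dark incubation, luminescence read.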
G9a inh: G9a (human) methyltransferase inhibition; Q96KQ7; G9a H3K9 monomethylation, AlphaScreen, 2 h; Potency, µM (highest dose often 102 µM), without a hit: at the highest dose activity, negative = inhibition, most hits filed as inhibitors; 350,000 compounds, 8.8% hits; AID 504332; further: potency means the concentration at half of the fitted maximal effect; on the % scale 0 is the no-effect control and ±100 the full control effect; nearly all actives have a fitted effect of over 75% in size
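G9a (20 nM) preincubated 15 min RT with compounds, then 500 nM biotinylated H3K9 peptide and 20 uM SAM added; 2 h RT reaction. Monomethyl-H3K9 product detected by AlphaScreen with anti-H3K9me1 antibody, streptavidin donor and anti-rabbit IgG acceptor beads.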
Six1-Eya2 inh: inhibitors of human Six1/Eya2 interaction; Q15475+O00167; AlphaScreen GST-Six1/His-Eya2 binding, biochemical; stronger effect = lower value; activity change, % (concentration not given with the values); 360,000 compounds, 0.56% hits; AID 651725; in the data active means activity change below about -65%; inconclusive means mostly about -30% to -63%; further: on the % scale 0 is the no-effect control and ±100 the full control effect
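Compounds are tested against tagged Six1 and Eya2 proteins bridged by glutathione donor and nickel acceptor beads; after a one-hour incubation at 37 °C without light, AlphaScreen emission is recorded.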
JMJD2A Tudor inh: JMJD2A Tudor domain (human) inhibition; O75164; AlphaScreen JMJD2A-Tudor / H3K4me3 peptide binding; 390,000 compounds, 4.4% hits; Potency, µM (titrated, usually from 114 µM), for inactives: at the highest dose activity change, negative = inhibition, usual class: inhibitors; further: potency means the concentration at half of the fitted maximal effect; on the % scale 0 is the no-effect control and ±100 the full control effect; nearly all actives have a fitted effect of over 50% in size
HP1b binding inh: blocks HP1-beta chromodomain binding to methylated histone tails | AlphaScreen HP1-beta / biotin-H3K9me3 peptide binding | Potency, µM (doses to about 114 µM), inactives show top-dose activity change, negative = inhibition, actives largely listed as inhibitors | AID 540317 | 390,000 compounds, 0.56% hits; further: potency means the concentration at half of the fitted maximal effect; nearly all actives have a fitted effect of over 70% in size
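Compound inhibition of the preformed complex between 50 nM HP1-beta and 50 nM biotinylated H3K9me3 peptide was read by AlphaScreen. Buffer was PBS pH 7.4 with 0.01% Tween-20. Incubations ran 30 min at room temperature, with 10 ug/mL donor/acceptor beads.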
CtBP-E1A inh: CtBP/E1A binding inhibition | 340,000 compounds, 0.49% hits | activity change, % (test concentration not listed) | AlphaScreen GST-E1A/His-CtBP binding, 1536-well; stronger effect = lower value; in the data active means activity change below about -65%; inconclusive means mostly about -30% to -63%; further: on the % scale 0 is the no-effect control and ±100 the full control effect
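Homogeneous bead-based format: GST-tagged E1A captured on glutathione donor beads, His-tagged CtBP on nickel acceptor beads; compounds precede bead addition by 2 h at 37 °C.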
The depositor's hits bear a star; u = inconclusive; x = no result shown; [ ] = remark or other dose. Unless noted, the call rests on the fitted dose curve; in most records, active means well fitted inhibition curve with a large enough effect; inconclusive means small, poorly fitted or top-dose-only effect; inactive means no such curve, though single readings can be large or run the other way.

SMILES	BAZ2B block	G9a inh	Six1-Eya2 inh	JMJD2A Tudor inh	HP1b binding inh	CtBP-E1A inh
Cc1ccc2[nH]c(=O)c(C(c3nnnn3C3CCCC3)N(Cc3cccnc3)Cc3ccco3)cc2c1 (centres undefined)	-35.4%	-43.6%	0.2	u	-0.1%	5.2
O=C(C=C1CCN(c2ncc(C(F)(F)F)cc2Cl)CC1)NNC(=O)Nc1ccc(Cl)cc1	3.7%	-3.7%	-0.6	-2.7%	20.7%	6.2
CCCOC(=O)c1c(N)sc(C(=O)OCC)c1C	10.2%	2.8%[59 µM]	-14.5	-8.0%	8.9%	-20.6
COc1ccc(-n2c(=S)[nH]c3cc(C(=O)NCCCN4CCOCC4)ccc3c2=O)cc1	-2.2%	28.2µM*	4.0	-14.3%	18.9%	6.3
Cc1ccc2sc(N(CCCN(C)C)C(=O)c3ccc(S(=O)(=O)N(C)Cc4ccccc4)cc3)nc2c1C	2.9%	10µM*	u	u	u	u
Cc1ccc(CNC(=O)c2nc(SCc3ccc(F)cc3)ncc2Cl)cc1	0.5%	9.1%[59 µM]	x	-14.2%	3.4%	x
CCN(CC)CCC#CC(O)(c1ccccc1)c1ccccc1	11.9%	1.6%[59 µM]	0.4	0.0%	28.4%	3.0
CC(=O)NC(=O)NC1OC(=O)C(Cl)=C1Cl (centres undefined)	3.4%	39.8µM*	-3.3	1.5%[57.1 µM]	36.1%	-15.3
CC(=O)c1ccc(N2CCN(S(=O)(=O)c3ccc4c(c3)NC(=O)CC(=O)N4)CC2)cc1	-23.3%	24.4%	0.9	15.8µM*	-5.5%	2.4
CS(=O)(=O)N1CCc2cc(S(=O)(=O)NCc3ccccc3Cl)ccc21	9.7%	8.1%[59 µM]	x	u	13.2%[57 µM]	x
Cc1ccc2nc(-c3cc(NC(=O)/C=C/c4ccccc4)ccc3Cl)oc2c1	-0.4%	u	x	-16.7%	1.0%	x
O=C1CCC/C1=C/Nc1cccc(F)c1	-20.7%	x	-5.1	50.1µM*	-10.6%	-2.7
CCc1nc2ccc(C(=O)NCCc3ccc(SC)cc3)cc2nc1CC	-2.0%	0.0%[59 µM]	x	-16.7%	-2.9%	x
CN(Cc1ccc(N(C)C)cc1)C(=O)c1cc2ccccc2o1	31.6µM*	39.8µM*	u	50.1µM*	u	u
CCN1C(=O)c2ccccc2S(=O)c2ccc(C(=O)NCc3ccc(Cl)cc3)cc21 (centres undefined)	-8.2%	-7.7%[59 µM]	x	-18.2%	32.8%	x
COC(=O)c1ccc(NC(=S)NCCCn2ccnc2)cc1	79.4µM*	-9.6%	-2.4	-23.2%	4.2%	0.1
CCN(CC)c1ccc(NC(=O)/C=C\c2ccccc2Cl)cc1	u	3.55µM*	u	u	-12.5%	-7.6
CC(=O)N1c2ccccc2C(=O)C1N1CCCCC1 (centres undefined)	4.0%	50.1µM*	1.7	-7.5%	45.3%	-1.5
CCCS(=O)(=O)Nc1cc(-c2cn3cccc(C)c3n2)ccc1C	u	-15.1%[59 µM]	x	-27.4%	5.7%	x
CCc1sc(NC(=O)COC)nc1-c1ccccc1	3.4%	35.5µM*	-1.7	-10.1%	-21.6%	-8.0
CCc1ccc(N=C2NC(=O)CC(C(=O)Nc3ccc(OC)cc3)S2)cc1 (centres undefined)	1.2%	u	x	u	30.5%	x
Cc1nnc(SCC2=C(C(=O)O)N3C(=O)C(NC(=O)c4cccc(F)c4F)C3SC2)s1 (centres undefined)	u	u	-3.4	-21.6%	10.7%	-14.7
CC1CCN(CCCCOc2ccc(C(=O)c3ccccc3)cc2)CC1	-14.4%	35.5µM*	2.4	-20.6%[11.4 µM]	-0.9%	7.7
COC(=O)CC1Oc2ccc(C)cc2-n2cc(-c3ccc(C)cc3)nc21 (centres undefined)	50.1µM*	u	x	-28.7%	7.0%	x
CS(=O)(=O)c1ccc(S(=O)CC(=O)OCc2ccccc2)c([N+](=O)[O-])c1 (centres undefined)	-21.3%	10µM*	-12.5	-15.1%	23.9%	0.9
SMILES	BAZ2B block	G9a inh	Six1-Eya2 inh	JMJD2A Tudor inh	HP1b binding inh	CtBP-E1A inh
O=C1C(=O)N(CCCN2CCOCC2)C(c2ccc(F)cc2)/C1=C(\O)c1ccc2c(c1)OCCO2 (centres undefined)	-18.6%	44.7µM*	-0.5	-8.2%	48.8%	0.9
Cn1c(=O)c2c(SCC(=O)NCc3ccco3)nc(-c3ccccc3F)nc2n(C)c1=O	0.4%	5.5%[59 µM]	x	-6.2%	20.7%[57 µM]	x
Oc1cc2c(cc1C(c1ccc(Br)cc1)N1CCCC1)OCO2 (centres undefined)	39.8µM*	1.58µM*	-24.2	7.94µM*	15.8µM*	-18.5
CCc1nn(-c2ccccc2)c(N)c1C#N	12.1%	9.5%[59 µM]	6.5	-8.4%	10.2%	-0.7
S=C(N/N=C/c1ccccc1)N1CCOCC1	u	u	-13.4	89.1µM*	19.5%	-12.1
CCc1nn(-c2ccccc2)c(=S)c2ccccc12	u	14.1µM*	1.4	u	-23.1%[57 µM]	-18.1
Cc1ccc(Cl)cc1NC(=O)CN1C=NS(=O)(=O)c2ccccc21	-0.1%	2.7%[59 µM]	x	-10.0%	7.8%	x
COc1ccc(Nc2oc(-c3ccc(COc4cccc(C)c4)o3)nc2C#N)cc1	-7.8%	-6.0%[59 µM]	x	-13.2%	31.5%	x
Cc1ccc(OCc2nc(C#N)c(N3CCCCC3)o2)cc1	28.2µM*	39.8µM*	-17.3	u	u	-26.2
CC(=O)Nc1ccc2c(c1)C(=O)c1ccccc1C2=O	-27.8%	-32.8%[59 µM]	u	-15.1%	8.0%	u
CCc1ccc(-n2c(=O)c3c4c(sc3n(CC(=O)NC(C)CC)c2=O)CCCC4)cc1 (centres undefined)	-0.4%	2.1%[59 µM]	x	-9.6%	16.3%	x
C=CCNC(=S)Nc1cccc2ccccc12	-18.5%	44.7µM*	4.8	-8.8%	17.2%	9.6
O=C(COC(=O)c1cc([N+](=O)[O-])ccc1N1CCOCC1)Nc1c(Cl)cccc1C(F)(F)F	-7.9%	71.2%	0.6	-5.9%	19.9%	4.3
COc1ccc(CC(=O)Nc2cc(-c3cn4cccnc4n3)ccc2OC)cc1	14.5%	57.6%[59 µM]	x	-12.6%	10.5%[57 µM]	x
CC1OC23CCCCC2C(C#N)(C(=N)O3)C1(C#N)C#N (centres undefined)	-1.5%	12.2%[59 µM]	5.9	10.8%	37.2%	0.0
Cc1ccc(CNC(=O)c2ccc(CSCc3c(F)cccc3Cl)o2)cc1	-4.2%	-1.7%[59 µM]	x	-1.8%	42.2%	x
O=C(NCCCN1CCN(c2ccccc2F)CC1)c1nnc(Cc2ccc(Cl)cc2Cl)o1	u	-7.1%[59 µM]	x	-27.7%	4.2%	x
Cc1ccccc1C(=O)NNC(=S)NC(=O)c1cccs1	-0.7%	u	-11.2	-0.7%	25.8%	x
Cc1cccc(NC(=O)NCCn2c(=O)oc3ccc(C)cc32)c1	2.0%	5.2%[59 µM]	x	-16.4%	40.4%	x
CCCCOC(=O)c1ccc(NS(=O)(=O)c2c(C)nc3scc(C)n3c2=O)cc1	-0.3%	3.9%[59 µM]	x	-15.8%	10.4%	x
Cc1ccc(C(=O)CCC(=O)OCc2nnc(-c3ccccc3)o2)cc1	1.4%	8.3%	4.3	2.8%	30.1%	-4.2
Cc1nc(Nc2ccccc2F)c2oc3ccccc3c2n1	-36.4%	31.6µM*	1.5	5.1%	23.4%	4.0
Cc1cc(C)c2nc(N(CCCN(C)C)C(=O)c3ccc4c(c3)OCCO4)sc2c1	-12.8%	50.1µM*	-19.4	u	-13.7%	u
